Consider 40 compounds from PubChem BioAssay (EPA / NIEHS).

Active and inactive are the calls of the source. Rule for the calls: active = hit-call score of the fitted dose curve at least 0.9, where 1 is the maximum; inactive = score below 0.9.

Hepatocyte nuclear factor 6 (Homo sapiens), sequence (Q9UBC0 whole entry, looked up): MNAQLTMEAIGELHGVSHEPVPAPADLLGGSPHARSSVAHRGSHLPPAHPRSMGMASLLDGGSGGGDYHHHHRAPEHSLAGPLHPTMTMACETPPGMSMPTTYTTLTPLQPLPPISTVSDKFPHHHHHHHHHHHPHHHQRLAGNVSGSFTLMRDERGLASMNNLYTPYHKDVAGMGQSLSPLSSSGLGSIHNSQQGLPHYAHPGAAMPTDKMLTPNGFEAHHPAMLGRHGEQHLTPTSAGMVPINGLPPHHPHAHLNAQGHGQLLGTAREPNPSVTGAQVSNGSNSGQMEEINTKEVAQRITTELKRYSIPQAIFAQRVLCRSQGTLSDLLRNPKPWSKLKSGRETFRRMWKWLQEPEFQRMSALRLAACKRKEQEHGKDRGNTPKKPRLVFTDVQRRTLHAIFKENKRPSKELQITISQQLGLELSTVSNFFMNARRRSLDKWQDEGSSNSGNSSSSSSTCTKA

System in one experiment: not listed separately
As to the kind of experiment: ATG_M_06_CIS: Attagene CIS-FACTORIAL HepG2 Assay for M06 Transcription Factor (Internal Marker) (AID 2282950). The conditions noted are these: HepG2 Attagene CIS-FACTORIAL M06 internal marker reporter; actives raise or lower the signal. The method in brief: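 Internal background marker within multiplexed cis-reporter HepG2 system. Cells transiently transfected, dosed 24 h; reporter mRNA measured by RT-PCR, HpaI digestion and capillary electrophoresis. Bidirectional fit relative to DMSO.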
Regarding `CC(C)=CCC[C@H](C)CCO`, the result was inactive.
As for `CCCCC/C=C\C/C=C\CCCCCCCC(=O)OC`, the compound was classed as inactive.
For the compound `S=C(NC1CCCCC1)NC1CCCCC1`, the outcome was inactive.
In the case of `Cc1cccc(OCCOc2cccc(C)c2)c1`, the outcome was inactive.
Still for that read-out and setting: in the case of `O=S(=O)(Oc1ccc(Cl)cc1Cl)c1ccccc1` it was “inactive”; in that of `CC(C)CCCC(C)CC=O` (stereo not given), “inactive”; in that of `CC(C)(C)C(=O)CCc1ccc(Cl)cc1`, “inactive”.
Regarding `O=CN1CCCCC1`, the result was inactive.
For `O=Cc1ccc(CO)o1`, the compound was called inactive.
On to `CO[Si](CCC1CCC2OC2C1)(OC)OC` (stereo not given), for which the compound was classed as inactive.
As to `N#[N+]c1ccc2c(S(=O)(=O)[O-])cccc2c1O`, the call was inactive.
On to `Cc1cc(=O)n(-c2ccccc2)n1C`, for which the outcome was inactive.
For the compound `N[C@H]1C(O)O[C@H](CO)[C@H](O)[C@@H]1O` (stereo not given in full), the compound was classed as inactive.
As for `O=C(c1ccccc1)c1ccc(O)c(O)c1O`, the call was inactive.
As to `Cc1cccc(C(=O)O)c1`, the outcome was inactive.
Turning to `COC(=O)c1c(C)cc(O)c(C)c1O`, the outcome was inactive.
The same measure, in the same setting: the value for `Cc1cc(C)c(C)c(O)c1` was “inactive”.
`O=S1(=O)OC(c2ccc(O)cc2)(c2ccc(O)cc2)c2ccccc21`: the outcome was inactive.
As to `CCN(Cc1cccc(S(=O)(=O)O)c1)c1ccc(C(=C2C=CC(=[N+](CC)Cc3cccc(S(=O)(=O)[O-])c3)C=C2)c2ccccc2)cc1`, the outcome was inactive.
Consider `O=C(Nc1ccccc1)c1ccccc1O`, for which the outcome was inactive.
As for `CC(=O)NS(=O)(=O)c1ccc(N)cc1`, the compound was classed as inactive.
For the compound `CCO[Si](CCCN=C=O)(OCC)OCC`, the outcome was inactive.
Consider `C=C(C)CCO`, for which the call was inactive.
As for `CCCCCCCCCCc1ccccc1`, the outcome was inactive.
`CCCCCCC(O)CO` (stereo not given): the compound was classed as inactive.
Same read-out and setting: in the case of `CCOC(=O)[C@H](C)O` it was “inactive”; in that of `CC(=O)OCCC1CCCCC1`, “inactive”.
As to `O=C1CCCC(=O)O1`, the compound was called inactive.
Same read-out and setting: in the case of `CCCCC(CC)CCC(CC(C)C)OS(=O)(=O)O` (stereo not given) it was “inactive”; in that of `CC(CC=O)c1ccccc1` (stereo not given), “inactive”.
As to `CC1=CC[C@H]2C[C@@H]1C2(C)C`, the compound was called inactive.
In the case of `O=C1c2cccc(O)c2C(=O)c2c(O)cc(CO)cc21`, the compound was classed as inactive.
On to `C(=CC=Nc1ccccc1)C=CNc1ccccc1`, for which the compound was called inactive.
`C#CC1(O)CC[C@H]2[C@@H]3CCC4=CCCC[C@@H]4[C@H]3CC[C@@]21C` (stereo not given in full): the outcome was inactive.
`COc1cc(NC(=O)CC(C)=O)c(OC)cc1Cl`: the call was inactive.
Still for that read-out and setting: the value for `CNC(=S)N(C)C` was “inactive”.
As to `COc1ccc(-c2coc3cc(O)ccc3c2=O)cc1`, the outcome was inactive.
As for `O=c1n(CCO)c(=O)n(CCO)c(=O)n1CCO`, the compound was called inactive.
Consider `CC(=O)C=CC1C(C)=CCC(C)C1(C)C` (stereo not given), for which the call was inactive.
In the case of `C=C(C)[C@H]1CC=C(C)CC1`, the result was inactive.

The target of another experiment is Hypoxia-inducible factor 1-alpha (Homo sapiens) (UniProt Q16665). As to the kind of experiment: ATG_HIF1a_CIS: Attagene CIS-FACTORIAL HepG2 Assay for human Hypoxia Inducible Factor 1 (HIF1A) (AID 2282951). The conditions noted are these: HepG2 Attagene cis-factorial HIF1a reporter transcription; actives raise or lower the signal. The method, boiled down: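 Transient MRTU transfection of human HepG2 liver cells, 24 h compound treatment, then total RNA isolation, oligo(dT) reverse transcription, PCR amplification, fluorescent labelling and capillary electrophoresis of reporter fragments. Gain or loss relative to DMSO.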
Hypoxia-inducible factor 1-alpha (Homo sapiens), sequence (Q16665 whole entry, looked up, the tested form may be a part): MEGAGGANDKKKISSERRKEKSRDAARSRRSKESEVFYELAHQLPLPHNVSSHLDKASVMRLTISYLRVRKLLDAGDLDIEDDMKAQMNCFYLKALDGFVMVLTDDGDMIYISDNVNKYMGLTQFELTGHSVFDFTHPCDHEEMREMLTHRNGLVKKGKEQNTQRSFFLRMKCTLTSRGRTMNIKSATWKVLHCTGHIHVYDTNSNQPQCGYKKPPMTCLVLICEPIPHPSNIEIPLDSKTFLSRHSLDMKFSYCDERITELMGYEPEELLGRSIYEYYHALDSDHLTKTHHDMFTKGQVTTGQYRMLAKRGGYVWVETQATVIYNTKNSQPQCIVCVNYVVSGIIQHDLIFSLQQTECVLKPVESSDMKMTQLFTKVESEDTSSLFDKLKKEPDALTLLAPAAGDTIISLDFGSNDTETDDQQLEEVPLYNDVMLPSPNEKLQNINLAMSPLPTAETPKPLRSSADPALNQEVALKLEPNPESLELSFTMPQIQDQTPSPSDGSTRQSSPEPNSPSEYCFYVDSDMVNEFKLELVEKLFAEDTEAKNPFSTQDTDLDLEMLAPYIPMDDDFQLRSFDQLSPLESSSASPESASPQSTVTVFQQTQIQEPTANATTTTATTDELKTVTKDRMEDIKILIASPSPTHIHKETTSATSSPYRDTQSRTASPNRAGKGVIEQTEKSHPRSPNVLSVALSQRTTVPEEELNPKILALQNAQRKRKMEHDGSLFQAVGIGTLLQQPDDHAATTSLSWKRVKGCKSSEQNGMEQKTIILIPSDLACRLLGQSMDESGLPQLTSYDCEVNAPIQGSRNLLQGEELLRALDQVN
Consider `CC(C)=CCC[C@H](C)CCO`, for which the call was inactive.
With `CCCCC/C=C\C/C=C\CCCCCCCC(=O)OC`, the outcome was inactive.
As to `S=C(NC1CCCCC1)NC1CCCCC1`, the compound was called inactive.
In the case of `Cc1cccc(OCCOc2cccc(C)c2)c1`, the compound was called inactive.
On to `O=S(=O)(Oc1ccc(Cl)cc1Cl)c1ccccc1`, for which the outcome was inactive.
For the compound `CC(C)CCCC(C)CC=O` (stereo not given), the outcome was inactive.
For `CC(C)(C)C(=O)CCc1ccc(Cl)cc1`, the compound was called inactive.
On the same count and under the same terms, the value for `O=CN1CCCCC1` was “inactive”; that for `O=Cc1ccc(CO)o1` was “inactive”; that for `CO[Si](CCC1CCC2OC2C1)(OC)OC` (stereo not given) was “inactive”.
`N#[N+]c1ccc2c(S(=O)(=O)[O-])cccc2c1O`: the outcome was inactive.
For `N[C@H]1C(O)O[C@H](CO)[C@H](O)[C@@H]1O` (stereo not given in full), the result was inactive.
As usually defined, the AC50 is the midpoint of the concentration-response curve, whichever way the signal moves. Consider `O=C(c1ccccc1)c1ccc(O)c(O)c1O`, for which the concentration at half-maximal activity (AC50) is 61.2 µM (active).
Take `Cc1cccc(C(=O)O)c1`: the compound was called inactive.
Regarding `COC(=O)c1c(C)cc(O)c(C)c1O`, the call was inactive.
As to `Cc1cc(C)c(C)c(O)c1`, the compound was classed as inactive.
Consider `O=S1(=O)OC(c2ccc(O)cc2)(c2ccc(O)cc2)c2ccccc21`, for which the compound was classed as inactive.
Turning to `CCN(Cc1cccc(S(=O)(=O)O)c1)c1ccc(C(=C2C=CC(=[N+](CC)Cc3cccc(S(=O)(=O)[O-])c3)C=C2)c2ccccc2)cc1`, the compound was called inactive.
Take `O=C(Nc1ccccc1)c1ccccc1O`: the outcome was inactive.
On the same count and under the same terms, in the case of `CCO[Si](CCCN=C=O)(OCC)OCC` it was “inactive”; in that of `C=C(C)CCO`, “inactive”; in that of `CCCCCCCCCCc1ccccc1`, “inactive”.
With `CCCCCCC(O)CO` (stereo not given), the compound was classed as inactive.
The same measure, in the same setting: the value for `CCOC(=O)[C@H](C)O` was “inactive”.
For `CC(=O)OCCC1CCCCC1`, the compound was classed as inactive.
`O=C1CCCC(=O)O1`: the compound was classed as inactive.
On to `CCCCC(CC)CCC(CC(C)C)OS(=O)(=O)O` (stereo not given), for which the compound was classed as inactive.
Still for that read-out and setting: in the case of `CC(CC=O)c1ccccc1` (stereo not given) it was “inactive”; in that of `CC1=CC[C@H]2C[C@@H]1C2(C)C`, “inactive”.
Consider `O=C1c2cccc(O)c2C(=O)c2c(O)cc(CO)cc21`, for which the AC50 is 24 µM (active).
As for `C(=CC=Nc1ccccc1)C=CNc1ccccc1`, the result was inactive.
With `C#CC1(O)CC[C@H]2[C@@H]3CCC4=CCCC[C@@H]4[C@H]3CC[C@@]21C` (stereo not given in full), the outcome was inactive.
For the compound `COc1cc(NC(=O)CC(C)=O)c(OC)cc1Cl`, the compound was classed as inactive.
In the case of `CNC(=S)N(C)C`, the call was inactive.
For `COc1ccc(-c2coc3cc(O)ccc3c2=O)cc1`, the compound was classed as inactive.
`O=c1n(CCO)c(=O)n(CCO)c(=O)n1CCO`: the result was inactive.
For the compound `CC(=O)C=CC1C(C)=CCC(C)C1(C)C` (stereo not given), the compound was called inactive.
Same read-out and setting: the value for `C=C(C)[C@H]1CC=C(C)CC1` was “inactive”.

A further experiment addresses Hepatocyte nuclear factor 6 (Homo sapiens) (UniProt Q9UBC0). As to the kind of experiment: ATG_HNF6_CIS: Attagene CIS-FACTORIAL HepG2 Assay for human Hepatocyte Nuclear Factor 6 (HNF6) (AID 2282952). The conditions noted are these: HepG2 Attagene cis-factorial HNF6 reporter transcription; actives raise or lower the signal. The method in brief: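 Endogenous factor activity read in transiently transfected HepG2 via promoter-regulated reporter transcripts. RNA harvested 24 h post-dosing, reverse-transcribed, PCR-amplified, FAM-labelled, HpaI-digested and resolved by capillary electrophoresis; fitted in both directions against DMSO.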
Take `CC(C)=CCC[C@H](C)CCO`: the compound was called inactive.
On the same count and under the same terms, in the case of `CCCCC/C=C\C/C=C\CCCCCCCC(=O)OC` it was “inactive”.
Consider `S=C(NC1CCCCC1)NC1CCCCC1`, for which the outcome was inactive.
Same read-out and setting: in the case of `Cc1cccc(OCCOc2cccc(C)c2)c1` it was “inactive”.
Regarding `O=S(=O)(Oc1ccc(Cl)cc1Cl)c1ccccc1`, the outcome was inactive.
With `CC(C)CCCC(C)CC=O` (stereo not given), the outcome was inactive.
`CC(C)(C)C(=O)CCc1ccc(Cl)cc1`: the outcome was inactive.
The same measure, in the same setting: in the case of `O=Cc1ccc(CO)o1` it was “inactive”; in that of `CO[Si](CCC1CCC2OC2C1)(OC)OC` (stereo not given), “inactive”; in that of `N#[N+]c1ccc2c(S(=O)(=O)[O-])cccc2c1O`, “inactive”.
With `Cc1cc(=O)n(-c2ccccc2)n1C`, the result was inactive.
The same measure, in the same setting: in the case of `N[C@H]1C(O)O[C@H](CO)[C@H](O)[C@@H]1O` (stereo not given in full) it was “inactive”.
On the same count and under the same terms, the value for `O=C(c1ccccc1)c1ccc(O)c(O)c1O` was “inactive”.
With `Cc1cccc(C(=O)O)c1`, the outcome was inactive.
Regarding `COC(=O)c1c(C)cc(O)c(C)c1O`, the call was inactive.
Same read-out and setting: in the case of `Cc1cc(C)c(C)c(O)c1` it was “inactive”; in that of `O=S1(=O)OC(c2ccc(O)cc2)(c2ccc(O)cc2)c2ccccc21`, “inactive”; in that of `CCN(Cc1cccc(S(=O)(=O)O)c1)c1ccc(C(=C2C=CC(=[N+](CC)Cc3cccc(S(=O)(=O)[O-])c3)C=C2)c2ccccc2)cc1`, “inactive”.
With `CC(=O)NS(=O)(=O)c1ccc(N)cc1`, the compound was classed as inactive.
Still for that read-out and setting: the value for `CCO[Si](CCCN=C=O)(OCC)OCC` was “inactive”; that for `C=C(C)CCO` was “inactive”.
`CCCCCCCCCCc1ccccc1`: the outcome was inactive.
With `CCCCCCC(O)CO` (stereo not given), the outcome was inactive.
Same read-out and setting: the value for `CCOC(=O)[C@H](C)O` was “inactive”; that for `CC(=O)OCCC1CCCCC1` was “inactive”.
`O=C1CCCC(=O)O1`: the compound was called inactive.
On to `CCCCC(CC)CCC(CC(C)C)OS(=O)(=O)O` (stereo not given), for which the result was inactive.
On the same count and under the same terms, the value for `CC(CC=O)c1ccccc1` (stereo not given) was “inactive”; that for `CC1=CC[C@H]2C[C@@H]1C2(C)C` was “inactive”.
As for `C(=CC=Nc1ccccc1)C=CNc1ccccc1`, the compound was called inactive.
As for `C#CC1(O)CC[C@H]2[C@@H]3CCC4=CCCC[C@@H]4[C@H]3CC[C@@]21C` (stereo not given in full), the half-maximal activity concentration (AC50) was 55.3 µM (active).
Regarding `COc1cc(NC(=O)CC(C)=O)c(OC)cc1Cl`, the call was inactive.
Regarding `CNC(=S)N(C)C`, the result was inactive.
Same read-out and setting: the value for `COc1ccc(-c2coc3cc(O)ccc3c2=O)cc1` was “inactive”; that for `O=c1n(CCO)c(=O)n(CCO)c(=O)n1CCO` was “inactive”.
For the compound `CC(=O)C=CC1C(C)=CCC(C)C1(C)C` (stereo not given), the compound was called inactive.
Take `C=C(C)[C@H]1CC=C(C)CC1`: the call was inactive.
